The supplement of paper PMC8728848
The entries come from a sample that favours the strongest signals as a whole.

Columns and labels:
Test in all cases: glycan array binding signal (z-score within array); higher = stronger binding
Conditions in all cases: glycan notation: IUPAC condensed, linker removed
[1] = molecular target: Fuc(a1-2)Gal(b1-4)GlcNAc(b1-3)Gal(b1-4)GlcNAc
Method in brief: (§1)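 Glycan array binding is given as a within-array Z-score, which can be read as non-binding when negative. The arrays, 3228 of them, came from the Consortium for Functional Glycomics database and were retained only where the protein sequence was available. Z-scores were averaged across arrays of the same protein sequence at different concentrations or buffers and across linkers.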

[2] = molecular target: Fuc(a1-2)Gal(b1-4)GlcNAc(b1-3)[Fuc(a1-2)Gal(b1-4)GlcNAc(b1-6)]GalNAc
Method in brief: as §1

[3] = molecular target: Fuc(a1-2)Gal(b1-4)[Fuc(a1-3)]GlcNAc(b1-2)Man(a1-3)[Fuc(a1-2)Gal(b1-4)[Fuc(a1-3)]GlcNAc(b1-2)Man(a1-6)]Man(b1-4)GlcNAc(b1-4)GlcNAc
Method in brief: as §1

[4] = molecular target: Fuc(a1-2)Gal(b1-4)[Fuc(a1-3)]GlcNAc(b1-2)[Fuc(a1-2)Gal(b1-4)[Fuc(a1-3)]GlcNAc(b1-4)]Man(a1-3)[Fuc(a1-2)Gal(b1-4)[Fuc(a1-3)]GlcNAc(b1-2)Man(a1-6)]Man(b1-4)GlcNAc(b1-4)GlcNAc
Method in brief: as §1

[5] = molecular target: Fuc(a1-2)Gal(b1-4)[Fuc(a1-3)]GlcNAc(b1-3)Gal(b1-4)[Fuc(a1-3)]GlcNAc(b1-3)Gal(b1-4)[Fuc(a1-3)]GlcNAc
Method in brief: as §1

[6] = molecular target: Fuc(a1-2)Gal(b1-4)[Fuc(a1-3)]GlcNAc(b1-3)GalNAc
Method in brief: as §1

[7] = molecular target: Fuc(a1-2)[Gal(a1-3)]Gal(b1-4)[Fuc(a1-3)]Glc
Method in brief: as §1

[8] = molecular target: Fuc(a1-2)[Gal(a1-4)]Gal(b1-4)GlcNAc
Method in brief: as §1

[9] = molecular target: Fuc(a1-2)[GalNAc(a1-3)]Gal
Method in brief: as §1

[10] = molecular target: Fuc(a1-2)[GalNAc(a1-3)]Gal(b1-4)Glc
Method in brief: as §1

[11] = molecular target: Fuc(a1-2)[GalNAc(a1-3)]Gal(b1-4)[Fuc(a1-3)]GlcNAc
Method in brief: as §1

[12] = molecular target: Fuc(a1-3)[Gal3S(b1-4)]GlcNAc6S
Method in brief: as §1

Gal(a1-3)Gal(b1-4)Glc = molecular target: Gal(a1-3)Gal(b1-4)Glc
Method in brief: as §1

[13] = molecular target: Gal(a1-4)Gal(b1-4)GlcNAc(b1-3)Gal(b1-4)Glc
Method in brief: as §1

[14] = molecular target: Gal(b1-3)GalNAc(a1-3)[Fuc(a1-2)]Gal(b1-4)Glc
Method in brief: as §1

[15] = molecular target: Gal(b1-3)GlcNAc(b1-2)Man(a1-3)[GlcNAc(b1-4)][Gal(b1-3)GlcNAc(b1-2)Man(a1-6)]Man(b1-4)GlcNAc(b1-4)GlcNAc
Method in brief: as §1

[16] = molecular target: Gal(b1-4)GalNAc(b1-3)[Fuc(a1-2)]Gal(b1-4)GlcNAc
Method in brief: as §1

[17] = molecular target: Gal(b1-4)GlcNAc(b1-2)Man(a1-3)Man(b1-4)GlcNAc(b1-4)GlcNAc
Method in brief: as §1

Gal(b1-4)GlcNAc6P = molecular target: Gal(b1-4)GlcNAc6P
Method in brief: as §1

Gal(b1-6)Gal = molecular target: Gal(b1-6)Gal
Method in brief: as §1

Gal3S(b1-4)Glc = molecular target: Gal3S(b1-4)Glc
Method in brief: as §1

[18] = molecular target: Gal3S(b1-4)[Fuc(a1-3)]Glc6S
Method in brief: as §1

Gal6S(b1-4)GlcNAc6S = molecular target: Gal6S(b1-4)GlcNAc6S
Method in brief: as §1

GalNAc(b1-4)Gal(b1-4)Glc = molecular target: GalNAc(b1-4)Gal(b1-4)Glc
Method in brief: as §1

GalNAc6S(b1-4)GlcNAc = molecular target: GalNAc6S(b1-4)GlcNAc
Method in brief: as §1

[19] = molecular target: GlcNAc(a1-4)Gal(b1-4)GlcNAc(b1-3)Gal(b1-4)[Fuc(a1-3)]GlcNAc(b1-3)Gal(b1-4)[Fuc(a1-3)]GlcNAc
Method in brief: as §1

[20] = molecular target: GlcNAc(b1-3)[GlcNAc(b1-4)][GlcNAc(b1-6)]GlcNAc
Method in brief: as §1

[21] = molecular target: Man(a1-2)Man(a1-2)Man(a1-6)[Man(a1-3)]Man
Method in brief: as §1

[22] = molecular target: Neu5Ac(a2-3)Gal(b1-3)GlcNAc(b1-3)Gal(b1-3)GlcNAc
Method in brief: as §1

[23] = molecular target: Neu5Ac(a2-3)Gal(b1-3)GlcNAc6S
Method in brief: as §1

B1: OrfX (Escherichia coli), Q9X4B6_ECOLX (protein)
chain: MIKIARIAVTLGLLSSLGAQAYAAGLVVNDNDLRNDLAWLSDRGVIHLSLSTWPLSQEEIARALKKAKPSYSSEQVVLARINQRLSALKADFRVTGYTSTDQPGTPQGFGQTQPADNSLGLAFNNSGEWWDVHLQGNVEGGERISNGSRFNANGAYGAVKFWNQWLSFGQVPQWWGPGYEGSLIRGDAMRPMTGFLMQRAEQAAPETWWLRWVGPWQYQISASQMNQYTAVPHAKIIGGRFTFTPFQSLELGASRIMQWGGEGRPQSFSSFWDGFTGHDNTGTDNEPGNQLAGFDFKFKLEPTLGWPVSFYGQMVGEDESGYLPSANMFLGGVEGHHGWGKDTVNWYVEAHDTRTNMSRTNYSYTHHIYKDGYYQQGYPLGDAMGGDGQLIAGKVELITEDNQRWSTRLVYAKVNPENQSINKAFPHADTLKGLQLGWSGDVYQSVRLNTSLWYTNANNSDSDDVGASAGIEIPFSL
[1]
  glycan array binding signal (z-score): -0.191
[2]
  glycan array binding signal (z-score): 0.429
[3]
  glycan array binding signal (z-score): 0.202
[4]
  glycan array binding signal (z-score): -0.108
[5]
  glycan array binding signal (z-score): -0.02
[6]
  glycan array binding signal (z-score): 4.3
[7]
  glycan array binding signal (z-score): -0.132
[8]
  glycan array binding signal (z-score): -0.32
[9]
  glycan array binding signal (z-score): -0.116
[10]
  glycan array binding signal (z-score): -0.196
[11]
  glycan array binding signal (z-score): 0.042
[12]
  glycan array binding signal (z-score): 2.97
Gal(a1-3)Gal(b1-4)Glc
  glycan array binding signal (z-score): -0.261
[13]
  glycan array binding signal (z-score): -0.181
[14]
  glycan array binding signal (z-score): -0.182
[15]
  glycan array binding signal (z-score): 0.214
[16]
  glycan array binding signal (z-score): -0.145
[17]
  glycan array binding signal (z-score): -0.266
Gal(b1-4)GlcNAc6P
  glycan array binding signal (z-score): 0.611
Gal(b1-6)Gal
  glycan array binding signal (z-score): 0.048
Gal3S(b1-4)Glc
  glycan array binding signal (z-score): 0.076
[18]
  glycan array binding signal (z-score): 2.79
Gal6S(b1-4)GlcNAc6S
  glycan array binding signal (z-score): 2.74
GalNAc(b1-4)Gal(b1-4)Glc
  glycan array binding signal (z-score): 0.667
GalNAc6S(b1-4)GlcNAc
  glycan array binding signal (z-score): -0.318
[19]
  glycan array binding signal (z-score): 10.6
[20]
  glycan array binding signal (z-score): 11.2
[21]
  glycan array binding signal (z-score): -0.231
[22]
  glycan array binding signal (z-score): -0.096
[23]
  glycan array binding signal (z-score): -0.301
